# Assay results published in PubChem BioAssay (NCI).
# This is part of a sample that, as a whole, favours compounds with a hit. Of some 83,000 tested, about 20% had one in any assay.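 The test compound was applied at a single concentration to cells in 96-well plates for 48 hours, and percent growth was recorded.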 Active and inactive are the calls of the source. Rule for the calls: active = growth percent below 10; inactive = the rest.
# Test system: HT29 colon
# Assay: NCI-60 one-dose screen, 48 h (100 = growth as untreated, 0 = no growth, -100 = all killed)
# Details: 10 µM unless noted
row,SMILES,growth
1,OC(c1ccccc1)(c1ccccc1)c1ccccc1-c1ccccc1,73.4% (inactive)
2,Clc1ccc(-c2nc(-c3c[nH]c4ncccc34)cs2)cc1,80.2% [100 µM] (inactive)
3,CC(=O)c1cc(-c2ccccc2N)n(-c2ccc3c(c2)OCO3)c1C,6.88% (active)
4,CC1O[C@@H]2C[C@@](O)([C@H]1O)n1c3ccccc3c3c4c(c5c6ccccc6n2c5c31)C(=O)NC4=O (stereo not given in full),28.6% (inactive)
5,COC(=O)/C(CCC=C(C)C)=C1\[C@@H](OC(C)=O)C[C@@]2(C)[C@H]1CC(=O)[C@H]1[C@@]3(C)CCC(N4CCCC4)[C@@H](C)[C@@H]3CC[C@@]12C (stereo not given in full),68.2% (inactive)
6,CN(C)c1ccc(/C=C2/C=C(c3ccccc3)OC2=O)cc1,94.7% (inactive)
7,COc1cc(-c2nc3occn3c2-c2ccnc(NCCCNS(=O)(=O)c3ccccc3)n2)ccc1F,16.7% (inactive)
8,O=C(Nc1ccccc1)c1sc(-c2ccccc2)cc1O,107% (inactive)
9,CCOC(=O)c1c2c(n3c1NCC3)-c1ccccc1C2=O,98.1% (inactive)
10,C/C(=N\Nc1nc(C)cs1)c1cc2ccccc2o1,103% (inactive)
11,CCOC(=O)C1=C(c2ccccc2)N=c2s/c(=C/c3ccc(Br)cc3)c(=O)n2C1c1ccc(O)cc1 (stereo not given),87.6% (inactive)
12,COc1ccc(C2CC(c3ccc(Nc4nc(Nc5ccc(F)cc5)nc(Nc5ccc(F)cc5)n4)cc3)=NN2C(C)=O)cc1 (stereo not given),100% (inactive)
13,c1ccc2cc(Cn3c[n+](Cc4ccc5ccccc5c4)c4ccccc43)ccc2c1,-80.6% (active)
14,CN1CCN(c2ccc3c(c2)nc(NNC(=O)c2cnccn2)c2cccn23)CC1,28.6% (inactive)
15,Cc1cc(C)c(-c2c(O)c(Br)c(-c3c(C)cc(C)c(Br)c3C)c(O)c2Br)c(C)c1Br,2.43% (active)
16,CCCCCCCCCCCCCCCCCCOc1ccccc1CC(=O)NCC[N+]1(C)CCOCC1,29.8% (inactive)
17,O=C(/C=C/c1cccc(Cl)c1)c1cccc(OCCCCOc2cccc(C(=O)/C=C/c3cccc(Cl)c3)c2)c1,76.1% (inactive)
18,Cc1ccc(-c2nc(C#N)c(S(=O)(=O)NCCO)o2)cc1,24.2% (inactive)
19,NC(=O)c1ccc(NC(=O)c2oc3ccccc3c2-c2cnn(-c3ccccc3)c2)cc1,2.07% [50 µM] (active)
20,O=C(CBr)CN1C(=O)c2ccccc2C1=O,99.9% (inactive)

row,SMILES,growth
1,CCN(CC)c1ccc(/C=C\c2cc(C)c3cc(C)ccc3n2)cc1,-17.9% (active)
2,C=CCN=C(N)SCCCCCCSC(N)=NCC=C,73.2% (inactive)
3,Clc1nn2c(Cn3cnc4c(NCc5ccccc5)ncnc43)nnc2c2ccccc12,56.4% (inactive)
4,CCOC(=O)c1ccc2c(c1)c1c(C)c3ccncc3c(C)c1n2C,3.66% (active)
5,CCCCCCCCn1ccc2cc(NC(=O)Cn3cc(CN4CCCCCC4)nn3)ccc21,-48.3% (active)
6,N#CC(C#N)N=Nc1ccc(Cl)cc1Cl,81.8% (inactive)
7,Brc1ccc(-c2cnc3nonc3n2)cc1,70.2% (inactive)
8,COc1cccc(C(=O)OCC(O)C(=O)NC23CC4CC(CC(C4)C2)C3)c1 (stereo not given),101% (inactive)
9,O=C(Nc1cccc(NC(=O)C2CCCCC2)c1)c1ccccn1,90.4% (inactive)
10,Cc1cc(C)cc(Nc2ccc([N+](=O)[O-])c(NCCN3CCOCC3)n2)c1,13.4% (inactive)
11,O=C(Nc1cccnc1Nc1ccc(Cl)cc1)c1cn(Cc2ccc(F)cc2)nn1,113% (inactive)
12,Cn1c(=O)c2c(c3ccccc31)OC(N)=C(C#N)C21C(=O)c2ccccc2C1=O,102% (inactive)
13,COc1cccc(/C=C2\COc3ccc(O)cc3C2=O)c1,37.8% (inactive)
14,CCc1cccc(Sc2cc(C(=O)N3Cc4ccc(OCCN(C)C)cc4C3)ccc2O)c1,103% (inactive)
15,C=C(CN1CC=CCC1)[C@@H]1CC[C@]2(CO)CC[C@]3(C)[C@H](CC[C@@H]4[C@@]5(C)CC[C@H](O)C(C)(C)[C@@H]5CC[C@]43C)[C@@H]12,55.3% (inactive)
16,COc1ccc(/C(C)=C(\c2ccc(Cl)cc2)c2ccc(OCCN3CCCC3)cc2)cc1,-18.1% (active)
17,CC/C(Cc1ccccc1)=C(\c1ccc(OCCN2CCCCCC2)cc1)c1ccc(OC(=O)NCc2ccccc2)cc1,5.23% (active)
18,N=c1sc(Cc2cc(Cl)ccc2Cl)cn1CC(=O)c1ccccc1,16.1% (inactive)
19,Cc1cc(C(=O)Nc2cc(Nc3ncccc3-c3ncnc4nc[nH]c34)ccc2F)cc(C(F)(F)F)c1,20.8% (inactive)
20,C[C@@H]1O[C@@H](O[C@@H]2C[C@H](c3ccc4c(c3O)C(=O)C3=C(C4=O)[C@@]4(O)C(=O)C[C@](C)(O)C[C@@]4(O)C=C3)O[C@H](C)[C@H]2O)C[C@H](O)[C@@H]1O,106% (inactive)
